From PubChem BioAssay
Hits are enriched below; roughly 14% of the tested compounds scored in any of these assays.
A350 autofl: A350 region autofluorescence. Compound autofluorescence, 340/450 nm, Alexa 350 dye-equivalents; active compounds read high. max dye-equivalent concentration, M. hit rate 11% among 59,000; in the data active = max dye-equivalent concentration above about 10 nM; inconclusive = mostly about 1.1 nM to 9.6 nM
CRE Fsk mod: alters forskolin-stimulated CRE reporter signaling in CHO cells. CHO CRE-bla reporter (cAMP response element driving beta-lactamase), forskolin EC10, beta-lactamase ratio. Potency, µM (top dose mostly 38.2 µM), for inactives: at the top dose activity change, negative = inhibition, usual class: activators. hit rate 2.5% among 71,000. AID 662; active = well fitted activation curve with a large enough effect in the signal ratio, with a control signal flat, not every such curve was filed as active; inconclusive = small, poorly fitted or top-dose-only effect, or effect the other way, or a change in a side signal; the % refers to the signal ratio; also: potency is read from the fitted curve at half-maximal effect; % of control where 0% means no effect
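Titrated compounds plus EC10 NKH 477 on CHO CRE-bla cells, 3 h, 37 °C. CCF4, 2 h RT. Ratio 460/530 nm → AC50.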
AID923: qHTS Assay for Allosteric/Competitive Inhibitors of Caspase-1: Spectroscopic Profiling in AFC Spectral Region; hit rate 1.1% among 75,000; Potency, µM (doses to about 57.5 µM), inactives show at the highest dose fluorescence increase, most hits filed as activators; compound fluorescence, AFC spectral region (405/520 nm); also: potency is read from the fitted curve at half-maximal effect; 0% is about no effect
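Titrations up to 57 uM read every 20 sec for 3 min (405/520 nm) with 50 nM caspase 1 and 5 uM Ac-WEHD-AFC, pH 7.5 HEPES buffer. Fluorescence-vs-time intercept gave baseline, scaled against on-plate AFC standard.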
HSD17B inhib: HSD17B dehydrogenase inhibition; Q99714; recombinant HSD17B10, NADH fluorescence kinetic; Potency, µM (doses to about 57.1 µM), inactives show at the top dose activity change, negative = inhibition, most hits filed as inhibitors; hit rate 7.6% among 75,000; AID 893;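 also: the protocol describes HADH2 (HSD17B10) and not the HSD17B4 of the title; potency is read from the fitted curve at half-maximal effect; % is scaled to controls: 0 for no effect and ±100 for the full control effect; nearly all actives have a fitted effect of over 70% in size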
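20 nM HADH2, pH 9.0 Tris/Tween; cpd preinc 15 min RT; start w/ 1 mM NAD+ + 90 uM b-hydroxybutyryl-CoA; kinetic fluor ex360/em450 q30s x 4 min; delta last-first.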
4-MU autofl: compounds fluorescent in 4-MU spectral region; compound autofluorescence, 340/450 nm, 4-MU equivalents; active compounds read high; max dye-equivalent concentration, M; hit rate 11% among 59,000; AID 589; in the data active = max dye-equivalent concentration above about 10 nM; inconclusive = mostly about 1.1 nM to 9.6 nM
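Intrinsic fluorescence at 340/450 nm (ex/em) was read after 15 min at room temperature in pH 8.0, 100 mM Tris. Each compound concentration expressed as 4-MU-equivalent concentration from a six-point 4-MU standard series on each plate.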
HADH2 inh: HADH2 (human) dehydrogenase inhibition; recombinant HADH2, NADH fluorescence, beta-hydroxybutyryl-CoA; hit rate 3.4% among 73,000; AID 886; Q99714; Potency, µM (series often up to 57.1 µM), without a hit: top-dose activity change, negative = inhibition, usual class: inhibitors; also: potency is read from the fitted curve at half-maximal effect; % is scaled to controls: 0 for no effect and ±100 for the full control effect; nearly all actives have a fitted effect of over 60% in size
Target sequence (Q99714 whole entry, looked up, one chain of several): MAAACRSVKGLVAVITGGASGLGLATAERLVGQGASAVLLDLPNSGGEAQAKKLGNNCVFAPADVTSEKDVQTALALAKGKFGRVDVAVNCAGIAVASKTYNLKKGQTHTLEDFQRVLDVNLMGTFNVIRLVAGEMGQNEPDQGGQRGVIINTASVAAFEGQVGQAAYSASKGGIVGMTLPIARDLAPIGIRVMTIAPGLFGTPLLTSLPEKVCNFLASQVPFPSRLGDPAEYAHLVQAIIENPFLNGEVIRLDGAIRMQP
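20 nM HADH2 + cpd, 15 min RT; add 1 mM NAD+/90 uM beta-hydroxybutyryl-CoA; kinetic fluorescence 360/450 nm, 4 min. Tris-HCl pH 9.0, 0.01% Tween-20.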
CHO via 24h: reduces CRE-bla CHO cell viability after 24 hours | shares compounds with CRE Fsk mod | CRE-bla CHO viability, ATP luminescence, 24 h | activity, negative = viability loss, % at 46.1 µM | 120 tested, under 10 active
CHO tox 40h: cytotoxicity in CRE-bla CHO cells at 40 h | shares compounds with CRE Fsk mod | CRE-bla CHO viability, ATP luminescence, 40 h | Potency, µM, without a hit: max response, actives largely listed as inhibitors | 120 tested, under 10 active
CREB luc CRC: confirmation of CRE signaling potentiators in HEK293 CREB reporter cells; shares compounds with CRE Fsk mod; HEK293 CRE-luc2P, NKH477 EC10 potentiation, luminescence, 4 h; Potency, µM (top dose mostly 38.3 µM), without a hit: top-dose activity, positive = activation, actives largely listed as activators; hit rate 80% among 120
The depositor's hits bear a star; i = inactive; ? = inconclusive; / = no result shown; ! = not active in a repeat; [ ] = dose if it differs, or a comment. Unless noted, calls follow the shape of the dose curve; as a rule, active = well fitted curve in the direction sought with a large enough effect; inconclusive = small, poorly fitted or top-dose-only effect, or another doubt; inactive = no such curve, though single readings can be large; an effect the other way counts as inactive or inconclusive.

SMILES	A350 autofl	CRE Fsk mod	AID923	HSD17B inhib	4-MU autofl	HADH2 inh	CHO via 24h	CHO tox 40h	CREB luc CRC
Cc1cccc(NC(=O)CSc2nnc(-c3ccccc3C)o2)c1	i	-4%	1%	9%	i	18%	/	/	/
COc1cc2c(cc1OC)C1C(=O)c3c(cc4c(c3O)C=CC(C)(C)O4)OC1CO2 (configuration not stated)	/	/	-2%	-12%	/	/	/	/	/
CCCCCCc1ccc(-c2ccc(C#N)cc2)cc1	/	13%	5%	?	/	-13%	/	/	/
CCN(C(=O)c1cn(C)c(=O)c2cc(OC)c(OC)cc12)c1ccccc1C	i	?	1%	-21%	i	6%	-3	-7%	5µM*
O=C(c1cnccn1)N1CCC2(CC1)CCN(c1ncccn1)CC2	i	?	1%	?	i	0%	/	/	/
FC(F)(F)c1cc(CO[C@@H]2CCCN[C@H]2c2ccccc2)cc(C(F)(F)F)c1	i	2%	0%	-5%	i	?	/	/	/
CN(C)C(=O)c1ccc(-c2cc(-n3ccnc3)ncn2)cc1	i	1%	1%	-5%	i	?	/	/	/
Cc1cc(C)c(S(=O)(=O)Nc2ccccc2C(=O)O)cc1C	/	/	4%	?	/	?	/	/	/
COc1cccc2c(C)nc(Nc3nc(CSc4nnc(C)s4)cc(=O)[nH]3)nc12	?	?	-1%	2%	?	1%	?	-90%	6.3µM*
COC(=O)c1ccccc1S(=O)(=O)N(Cc1cc2ccc(OC)cc2[nH]c1=O)CC1CCCO1 (configuration not stated)	i	7%	-1%	?	i	32%	/	/	/
COc1cc(C2NC(=O)NC(C)=C2C(=O)OC(C)(C)C)ccc1OCC(N)=O (configuration not stated)	i	-4%	2%	-5%	i	11%	7	-2%	13µM*
O=C(NCCN1CCOCC1)c1cccc(S(=O)(=O)N2CCCCCC2)c1	?	-1%	3%	8%	i	8%	/	/	/
Cn1c(C(=O)NCCCN2CCCC2=O)cc2c(=O)n(C)c3ccccc3c21	/	4µM*	0%	?	/	-24%	-8	-21%	13µM*
COc1ccc(OC)c(NC(=O)c2cn(C)c(=O)c3cc(OC)c(OC)cc23)c1	i	0.79µM*	0%	3%	i	8%	-2	-12%	4µM*
CCc1nc(SCC(=O)N2CCc3ccccc32)c2oc3ccccc3c2n1	i	2%	2%	-2%	i	0%	9	-4%	14µM*
C[C@@H]1CN2[C@H](c3ccc(Br)cc3)[C@H](C)CC[C@H]2C(=O)O1	/	/	-4%[11.5 µM]	1%[11.4 µM]	/	-2%[11.4 µM]	/	/	/
CC(=C/C=C/C(C)=C/C=C/C=C(C)/C=C/C=C(C)/C=C/C(=O)O)/C=C/C(=O)O	/	7%	5%	-6%	/	3%	/	/	/
CC1CCc2c(sc3nc(C4CC4)nc(SCC(=O)NCc4ccco4)c23)C1 (configuration not stated)	i	-1%	4%	11%	i	9%	3	-2%	8%
CCOC(=O)c1ccccc1NC(=O)c1cc(S(=O)(=O)N2CCOCC2)ccc1F	i	10µM*	3%	?	i	15%	-16	-15%	13µM*
Cc1cccc(CNc2ncnc3ccc(-c4ccccc4CN(C)C)cc23)c1	i	-15%	-1%	1%	i	-3%	/	/	/
COC(=O)NC(c1ccccc1)C(C#N)C(=O)OC (configuration not stated)	/	/	-1%[11.5 µM]	6%[11.4 µM]	/	-3%[11.4 µM]	/	/	/
CNc1nc(-c2cccc(C#N)c2)nc2ccccc12	i	?	1%	-17%	i	17%	/	/	/
C[N+](C)(C)[C@@H](C1=CCCC1=O)c1ccccc1	i	?	-1%[11.5 µM]	-8%[11.4 µM]	i	-3%[11.4 µM]	/	/	/
COC(=O)c1sccc1NC(=O)c1ccc2c(c1)OCO2	/	?	0%	-25%	/	-5%	/	/	/
Cc1nn(-c2ccccc2)c2sc(C(=O)N3CCCCC3)cc12	i	3.2µM*	-1%	-2%	i	-16%	-18	?	10µM*
SMILES	A350 autofl	CRE Fsk mod	AID923	HSD17B inhib	4-MU autofl	HADH2 inh	CHO via 24h	CHO tox 40h	CREB luc CRC
COc1cc(-c2nnc3sc(C4CCCCC4)nn23)cc(OC)c1OC	i	1µM*	-3%	-28%	i	-5%	?	?	0.13µM*
CCN(C(=O)c1cn(C)c(=O)c2cc(OC)c(OC)cc12)c1cc(OC)ccc1OC	i	29%	-1%	-3%	i	7%	1	-8%	13µM*
COc1ccc(C2=Nn3c(nnc3-c3ccccc3OC)SC2)cc1OC	i	1.3µM*	-1%	0%	i	-9%	?	-27%	0.04µM*
O=S(=O)(c1ccc2c(c1)OCCO2)N1CCC(O)(c2ccc(Cl)cc2)CC1	i	1%	2%	22%	i	3%	-2	-6%	?
C[Si](C)(C)Cl	/	-11%	-1%	1%	/	-10%	/	/	/
Cc1ccc(Cl)cc1N1CCN(C(=O)Cn2ccc3ccccc3c2=O)CC1	i	?	-1%	-26%	i	-7%	/	/	/
N#Cc1cccc(-c2ccc3ncnc(NCCN4CCOCC4)c3c2)c1	i	?	3%	-3%	i	10%	/	/	/
c1cnc(N2CCN(c3nc4ccccc4n4cnnc34)CC2)nc1	i	2.5µM*	-1%	4%	i	?	-19	?	7.9µM*
N=C(N)SCc1cccc(-c2nc3ccccc3c(=O)o2)c1	i	4%[7.6 µM]	5%[11.5 µM]	9%[11.4 µM]	i	-3%[11.4 µM]	/	/	/
O=c1[nH]c(=S)c2[nH]c(=O)n(-c3ccccc3)c2[nH]1	i	11%[7.6 µM]	2%[11.5 µM]	-8%[11.4 µM]	i	?	/	/	/
CCOc1ccc(-c2nnc3ccc(SCc4ccc(C(=O)OC)o4)nn23)cc1	?	2µM*	0%	-17%	?	?	-22	?	2.2µM*
